Assay results from PubChem BioAssay (NCATS).
Values without a mark were called inactive. Inconclusive results are not listed. Calls of active or inactive are those of the source. Calls come from the whole dose curve; as a rule, active = well fitted curve in the direction sought with a large enough effect; inconclusive = small, poorly fitted or top-dose-only effect, or another doubt; inactive = no such curve, though single readings can be large; an effect the other way counts as inactive or inconclusive.

Assays:
[1] = target: Glutathione peroxidase 1 (Homo sapiens) (UniProt P07203); experiment: Primary qHTS Assay for Inhibitors of Recombinant Selenoprotein Glutathione Peroxidase 1 (GPX1) (AID 1845191); note: % is set by controls: 0 for no effect and ±100 for the full control effect; nearly all actives have a fitted effect of over 65% in size
Procedure, shortened: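 Recombinant GPX1 (10 nM final) was preincubated with compound for 30 min at room temperature, then reacted with 1 mM GSH, 0.5 mM CHP, 0.5 mM NADPH and 100 nM glutathione reductase; NADPH fluorescence (340/450 nm) was read at 0 and 15 min.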

[2] = target: Rap guanine nucleotide exchange factor 3 (Homo sapiens) (UniProt O95398); experiment: Confirmatory qHTS for antagonist of cAMP-regulated guanine nucleotide exchange factor 3 (EPAC1) (AID 1645880);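 note: plate controls were DMSO only for no effect and full effect of the ATA control for full effect; nearly all actives have a fitted effect of over 55% in size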
Procedure, shortened: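 Nucleotide exchange uses 100 nM EPAC1, 250 nM RAP1B-BODIPY-GDP and 50 uM GDP, with compounds in a concentration-titration series. After 5 min at room temperature, fluorescence (480 nm ex/540 nm em) is read every 5 min for 30 min. Data are normalized to control ATA and DMSO.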

[3] = target: Rap guanine nucleotide exchange factor 4 (Homo sapiens) (UniProt Q8WZA2); experiment: Confirmatory qHTS for agonist of cAMP-regulated guanine nucleotide exchange factor 4 (EPAC2) (AID 1645884);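 note: nucleotide exchange releases bodipy-GDP from Rap1 and this lowers its fluorescence; % is set by controls: 0 for no effect and ±100 for the full control effect; nearly all actives have a fitted effect of over 65% in size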
[4] = target: Rap guanine nucleotide exchange factor 4 (Homo sapiens) (UniProt Q8WZA2); experiment: Confirmatory qHTS for antagonist of cAMP-regulated guanine nucleotide exchange factor 4 (EPAC2) (AID 1645885); note: % is set by controls: 0 for no effect and ±100 for the full control effect; nearly all actives have a fitted effect of over 25% in size
[5] = target: Rap guanine nucleotide exchange factor 3 (Homo sapiens) (UniProt O95398); experiment: Counterscreen qHTS for agonist of cAMP-regulated guanine nucleotide exchange factor 3 (EPAC1) (AID 1645889); note: % of control where 0% means no effect; nearly all actives have a fitted effect of over 40% in size
Procedure, shortened: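 Measured: fluorescence of BODIPY-GDP bound to Rap1B, which falls as exchange proceeds. Conditions include 50 uM competing GDP, 5 and 30 min reads, and a later cAMP challenge for antagonist detection.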

CP192 = experiment: qHTS profiling for inhibitors of Plasmodium falciparum proliferation (AID 504749); note: nearly all actives have a fitted effect of over 60% in size; note: potency is the fitted concentration of half-maximal effect; conditions: P. falciparum in erythrocytes, SYBR Green DNA, 72 h; series mostly up to 28.7 µM
Procedure, shortened: (§1)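 Parasite proliferation within erythrocytes, 72 h exposure. Endpoint: SYBR Green I fluorescence after overnight lysis at room temperature. Controls: 0.29 uM artemisinin, DMSO.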

CP203 = experiment: as above; conditions: P. falciparum in erythrocytes, SYBR Green DNA, 72 h; series mostly up to 28.7 µM
Procedure, shortened: as §1

CP268 = experiment: as above; conditions: P. falciparum in erythrocytes, SYBR Green DNA, 72 h; series mostly up to 28.7 µM
Procedure, shortened: as §1

CP269 = experiment: as above; conditions: P. falciparum in erythrocytes, SYBR Green DNA, 72 h; series mostly up to 28.7 µM
Procedure, shortened: as §1

CP297 = experiment: as above; conditions: P. falciparum in erythrocytes, SYBR Green DNA, 72 h; series mostly up to 28.7 µM
Procedure, shortened: as §1

DIV14 = experiment: as above; conditions: P. falciparum in erythrocytes, SYBR Green DNA, 72 h; series mostly up to 28.7 µM
Procedure, shortened: as §1

DIV17 = experiment: as above; conditions: P. falciparum in erythrocytes, SYBR Green DNA, 72 h; series mostly up to 28.7 µM
Procedure, shortened: as §1

DIV30 = experiment: as above; conditions: P. falciparum in erythrocytes, SYBR Green DNA, 72 h; series mostly up to 28.7 µM
Procedure, shortened: as §1

PC26 = experiment: as above; conditions: P. falciparum in erythrocytes, SYBR Green DNA, 72 h; series mostly up to 28.7 µM
Procedure, shortened: as §1

W2 = experiment: as above; conditions: P. falciparum in erythrocytes, SYBR Green DNA, 72 h; series mostly up to 28.7 µM
Procedure, shortened: as §1

[6] = target: Ubiquitin carboxyl-terminal hydrolase 1 (Homo sapiens) (UniProt O94782); experiment: Inhibitors of USP1/UAF1: Pilot qHTS (AID 504865);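 note: rhodamine fluorescence freed from ubiquitin-rhodamine substrate followed over time; top concentration of the series differs between compounds; % is set by controls: 0 for no effect and ±100 for the full control effect; nearly all actives have a fitted effect of over 35% in size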
Procedure, shortened: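 Kinetic fluorescence assay: 1nM USP1/UAF1, 15 min compound preincubation, then 150nM Ub-Rho; 480/540 nm.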

CP266 = experiment: qHTS profiling for inhibitors of Plasmodium falciparum proliferation (AID 504749); note: nearly all actives have a fitted effect of over 60% in size; note: potency is the fitted concentration of half-maximal effect; conditions: P. falciparum in erythrocytes, SYBR Green DNA, 72 h; series mostly up to 28.7 µM
Procedure, shortened: as §1

CP329 = experiment: as above; conditions: P. falciparum in erythrocytes, SYBR Green DNA, 72 h; series mostly up to 28.7 µM
Procedure, shortened: as §1

[7] = target: Cytochrome P450 2C9 (Homo sapiens) (UniProt P11712); experiment: qHTS Assay for Inhibitors and Substrates of Cytochrome P450 2C9 (AID 883); note: potency is the fitted concentration of half-maximal effect; nearly all actives have a fitted effect of over 60% in size
Procedure, shortened: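 Human CYP2C9 (10nM) hydroxylated Luciferin-H (100uM, at its KM) to luciferin in 25mM KPO4. Compound was preincubated 10 min at 37C, then NADPH regeneration started a 60 min reaction at 37C. Luminescence was read after detection reagent, normalized to 57uM sulphaphenazole.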

[8] = target: DNA dC->dU-editing enzyme APOBEC-3G (Homo sapiens) (UniProt Q9HC16); experiment: qHTS for inhibitors of Vif-A3G interactions: Validation (AID 588379); note: 0% is about no effect
Procedure, shortened: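 HeLa cells stably expressing Vif and A3G-eYFP, 700 cells/well, incubated overnight at 37 deg C, then exposed to compound overnight at 37 deg C. Inhibition of Vif-mediated degradation read as increased yellow fluorescence (Ex 488/Em 500-530) by laser-scanning cytometry.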

Sequence of Rap guanine nucleotide exchange factor 4 (Homo sapiens) (Q8WZA2 whole entry, looked up): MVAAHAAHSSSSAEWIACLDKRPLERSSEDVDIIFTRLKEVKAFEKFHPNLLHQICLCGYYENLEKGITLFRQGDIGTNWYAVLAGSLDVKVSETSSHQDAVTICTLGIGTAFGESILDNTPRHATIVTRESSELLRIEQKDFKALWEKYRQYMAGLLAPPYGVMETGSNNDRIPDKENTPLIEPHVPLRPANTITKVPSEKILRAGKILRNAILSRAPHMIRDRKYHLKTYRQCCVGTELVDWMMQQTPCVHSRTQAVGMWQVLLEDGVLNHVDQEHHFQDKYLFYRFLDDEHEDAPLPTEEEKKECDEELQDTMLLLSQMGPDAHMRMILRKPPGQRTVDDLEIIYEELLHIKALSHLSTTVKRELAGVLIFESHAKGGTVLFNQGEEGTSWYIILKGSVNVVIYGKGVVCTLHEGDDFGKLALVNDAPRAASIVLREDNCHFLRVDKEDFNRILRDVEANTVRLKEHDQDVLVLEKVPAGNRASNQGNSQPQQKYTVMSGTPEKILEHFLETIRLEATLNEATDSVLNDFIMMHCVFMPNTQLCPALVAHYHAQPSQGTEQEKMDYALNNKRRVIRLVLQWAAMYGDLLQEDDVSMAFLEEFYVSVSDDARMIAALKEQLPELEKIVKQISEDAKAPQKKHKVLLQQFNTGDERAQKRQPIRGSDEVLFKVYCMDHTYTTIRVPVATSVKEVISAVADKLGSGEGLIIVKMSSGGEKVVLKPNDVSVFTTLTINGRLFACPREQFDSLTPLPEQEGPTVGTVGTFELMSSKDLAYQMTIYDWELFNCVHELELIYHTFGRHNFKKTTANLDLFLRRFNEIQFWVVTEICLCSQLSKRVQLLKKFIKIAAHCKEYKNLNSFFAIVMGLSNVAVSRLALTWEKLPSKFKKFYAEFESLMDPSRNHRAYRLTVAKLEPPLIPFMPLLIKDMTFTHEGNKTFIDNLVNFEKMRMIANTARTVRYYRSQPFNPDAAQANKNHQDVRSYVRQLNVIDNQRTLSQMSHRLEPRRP
Sequence of Ubiquitin carboxyl-terminal hydrolase 1 (Homo sapiens) (O94782 whole entry, looked up): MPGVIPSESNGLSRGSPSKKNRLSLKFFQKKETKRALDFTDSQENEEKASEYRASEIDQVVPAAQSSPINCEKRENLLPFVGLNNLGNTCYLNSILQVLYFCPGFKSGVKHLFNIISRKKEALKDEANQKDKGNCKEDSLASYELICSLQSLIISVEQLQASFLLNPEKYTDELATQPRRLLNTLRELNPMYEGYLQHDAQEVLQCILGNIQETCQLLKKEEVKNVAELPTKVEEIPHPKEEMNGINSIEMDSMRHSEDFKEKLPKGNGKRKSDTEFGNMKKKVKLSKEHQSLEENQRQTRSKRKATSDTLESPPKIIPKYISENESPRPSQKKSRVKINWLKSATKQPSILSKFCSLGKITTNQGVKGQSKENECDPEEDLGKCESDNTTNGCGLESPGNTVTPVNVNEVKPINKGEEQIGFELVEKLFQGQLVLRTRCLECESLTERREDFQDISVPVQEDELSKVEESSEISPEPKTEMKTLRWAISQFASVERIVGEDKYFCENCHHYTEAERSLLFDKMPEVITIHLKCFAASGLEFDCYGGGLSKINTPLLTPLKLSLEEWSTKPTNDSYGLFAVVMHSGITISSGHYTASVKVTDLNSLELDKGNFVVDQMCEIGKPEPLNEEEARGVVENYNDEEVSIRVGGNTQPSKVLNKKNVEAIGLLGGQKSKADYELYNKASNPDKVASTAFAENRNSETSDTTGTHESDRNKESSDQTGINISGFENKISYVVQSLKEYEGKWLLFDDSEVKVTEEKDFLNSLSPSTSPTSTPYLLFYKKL
Sequence of Cytochrome P450 2C9 (Homo sapiens) (P11712 whole entry, looked up): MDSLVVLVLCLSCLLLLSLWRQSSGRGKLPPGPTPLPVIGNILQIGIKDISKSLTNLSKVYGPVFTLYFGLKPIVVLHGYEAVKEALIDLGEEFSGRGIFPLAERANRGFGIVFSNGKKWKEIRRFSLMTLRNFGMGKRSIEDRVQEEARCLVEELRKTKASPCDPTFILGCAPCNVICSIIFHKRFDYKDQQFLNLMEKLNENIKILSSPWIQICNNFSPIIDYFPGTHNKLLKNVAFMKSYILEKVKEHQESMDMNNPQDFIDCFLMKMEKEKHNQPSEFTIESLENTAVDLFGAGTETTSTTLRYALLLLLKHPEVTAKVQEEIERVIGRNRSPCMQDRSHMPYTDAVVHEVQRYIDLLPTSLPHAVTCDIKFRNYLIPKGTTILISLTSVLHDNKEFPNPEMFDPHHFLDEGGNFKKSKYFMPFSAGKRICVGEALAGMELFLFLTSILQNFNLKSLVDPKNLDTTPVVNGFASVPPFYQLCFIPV
Sequence of DNA dC->dU-editing enzyme APOBEC-3G (Homo sapiens) (Q9HC16 whole entry, looked up): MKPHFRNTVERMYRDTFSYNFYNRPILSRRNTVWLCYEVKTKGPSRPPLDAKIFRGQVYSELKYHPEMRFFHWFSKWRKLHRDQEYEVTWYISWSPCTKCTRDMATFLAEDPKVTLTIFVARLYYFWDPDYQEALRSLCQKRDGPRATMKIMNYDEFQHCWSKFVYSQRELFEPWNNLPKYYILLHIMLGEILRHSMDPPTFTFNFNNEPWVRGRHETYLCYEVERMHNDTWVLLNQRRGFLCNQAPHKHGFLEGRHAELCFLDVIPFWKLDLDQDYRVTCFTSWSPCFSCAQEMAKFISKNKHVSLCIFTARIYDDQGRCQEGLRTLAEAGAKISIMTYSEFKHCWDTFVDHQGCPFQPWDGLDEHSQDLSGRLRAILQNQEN
Sequence of Glutathione peroxidase 1 (Homo sapiens) (P07203 whole entry, looked up): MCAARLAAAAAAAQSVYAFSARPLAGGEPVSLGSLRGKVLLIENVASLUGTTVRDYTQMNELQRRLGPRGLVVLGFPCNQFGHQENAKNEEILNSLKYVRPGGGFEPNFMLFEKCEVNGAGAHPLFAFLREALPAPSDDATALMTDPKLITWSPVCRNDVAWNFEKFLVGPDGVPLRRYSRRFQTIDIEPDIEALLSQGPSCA
Sequence of Rap guanine nucleotide exchange factor 3 (Homo sapiens) (O95398 whole entry, looked up): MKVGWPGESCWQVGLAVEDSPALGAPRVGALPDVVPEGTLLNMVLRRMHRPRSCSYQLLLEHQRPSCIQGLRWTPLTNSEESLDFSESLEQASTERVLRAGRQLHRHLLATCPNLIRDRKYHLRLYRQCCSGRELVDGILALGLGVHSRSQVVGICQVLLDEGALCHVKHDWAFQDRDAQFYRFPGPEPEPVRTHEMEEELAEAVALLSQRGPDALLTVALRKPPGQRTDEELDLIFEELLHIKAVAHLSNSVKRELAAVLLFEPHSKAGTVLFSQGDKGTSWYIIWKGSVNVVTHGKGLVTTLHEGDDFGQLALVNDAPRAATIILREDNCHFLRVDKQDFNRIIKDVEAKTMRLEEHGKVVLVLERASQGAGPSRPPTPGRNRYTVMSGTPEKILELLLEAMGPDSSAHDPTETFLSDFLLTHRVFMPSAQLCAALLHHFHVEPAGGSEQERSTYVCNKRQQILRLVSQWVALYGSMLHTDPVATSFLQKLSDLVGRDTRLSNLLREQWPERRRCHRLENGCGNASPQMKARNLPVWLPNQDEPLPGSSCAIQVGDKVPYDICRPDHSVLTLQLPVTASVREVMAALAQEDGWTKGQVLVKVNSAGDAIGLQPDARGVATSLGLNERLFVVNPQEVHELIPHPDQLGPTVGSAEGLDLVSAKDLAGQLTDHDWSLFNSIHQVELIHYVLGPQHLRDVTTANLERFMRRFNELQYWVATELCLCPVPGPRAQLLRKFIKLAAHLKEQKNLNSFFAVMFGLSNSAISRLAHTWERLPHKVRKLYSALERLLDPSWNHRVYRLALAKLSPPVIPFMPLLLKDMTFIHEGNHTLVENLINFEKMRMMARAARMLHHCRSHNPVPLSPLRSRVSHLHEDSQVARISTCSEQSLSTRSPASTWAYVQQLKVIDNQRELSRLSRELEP

For `Cc1ccccc1N1CCN(S(=O)(=O)C[C@]23CCC(CC2NC(=O)[C@@H](N)CCS(C)(=O)=O)C3(C)C)CC1` (stereo not given in full), the Potency [1] was “inactive”.
For `CN1C2CC(OC(=O)C(CO)c3ccccc3)CC1C1OC12` (stereo not given), the Potency [2] was “inactive”, the activation [3] was 2.48% [at 17.1 µM] and the activity change, negative = inhibition [4] was -4.32% [at 12.7 µM]. For the same compound, the activation [5] was 0.0134% [at 30.8 µM].
With `CC(C)C[C@H]1C(=O)N2CCCC2[C@]2(O)O[C@](NC(=O)[C@@H]3C=C4c5cccc6[nH]c(Br)c(c56)C[C@H]4N(C)C3)(C(C)C)C(=O)N12` (stereo not given in full) the Potency (CP192) was 16.9 µM (active), the Potency (CP203) was 9.53 µM (active) and the Potency (CP268) was 12 µM (active). For the same compound, the Potency (CP269) was 10.7 µM (active), the Potency (CP297) was 10.7 µM (active) and the Potency (DIV14) was 3.38 µM (active). For the same compound, the Potency (DIV17) was 3.79 µM (active), the Potency (DIV30) was 5.36 µM (active) and the Potency (PC26) was 5.36 µM (active). For the same compound, the Potency (W2) was 1.69 µM (active).
For `COc1ccc(CCNC[C@@H](O)c2ccc(O)cc2)cc1OC`, the Potency [6] was “inactive”, the Potency (CP192) was “inactive” and the Potency (CP266) was “inactive”. The Potency (CP268) was “inactive”, the Potency (CP269) was “inactive” and the Potency (CP329) was “inactive”.
`COC(=O)c1c(-c2cc(OC)c(OC)c(OC)c2)c2ccc(OCc3ccccn3)cc2c(=O)n1-c1ccc(N)cc1` was tested, and the Potency [7] was 3.98 µM (active).
`COc1cc2c(cc1OC)C(c1ccccc1)CN(C)CC2` (stereo not given) was tested, and the Potency [6] was “inactive”, the Potency (CP203) was “inactive” and the Potency (CP266) was “inactive”. The Potency (DIV30) was “inactive” and the Potency (PC26) was “inactive”.
For `COc1cc(=O)n(C)c2c(OCC(O)C(C)(C)O)cccc12` (stereo not given), the outcome [8] was “inactive”.
`CC(C)(C)[C@]1(O)CCN2CC3c4ccccc4CCc4cccc(c43)[C@@H]2C1` (stereo not given in full) was tested, and the Potency (CP329) was “inactive”, the Potency (DIV14) was 10.7 µM (active) and the Potency (DIV17) was 15.1 µM (active). The Potency (W2) was 5.36 µM (active).
With `CN1C[C@H](C(=O)N[C@]2(C)O[C@@]3(O)C4CCCN4C(=O)[C@H](Cc4ccccc4)N3C2=O)C[C@@H]2c3cccc4[nH]cc(c34)C[C@H]21` (stereo not given in full) the outcome [8] was “inactive”.
For `CCCC(=O)NCCc1c2n(c3ccc(OC)cc13)Cc1ccccc1-2`, the Potency [7] was 1.26 µM (active).
`CC(=O)NC(c1cccs1)c1cc(Br)c2cccnc2c1O` (stereo not given) was tested, and the activation [3] was 0% [at 17.1 µM].
